Measurements from ChEMBL document CHEMBL1157539, “Thousands of chemical starting points for antimalarial lead identification” (Nature, 2010).

Each compound was assayed on HepG2 (assay: GSK_TCMDC: Percent inhibition of human HepG2 cell line. Test compounds present at 10uM.).
Assay type: functional

| Compound | Inhibition [%] |
| --- | --- |
| CCOc1cccc(C(=O)Nc2ccc(-c3nc4ccccc4[nH]3)cc2)c1 | 40 |
| Fc1ccc2nc(Nc3nc(-c4ccccn4)cs3)sc2c1 | 42 |
| O=C(/C=C/c1ccc(C(F)(F)F)cc1)NCCCCCN1CCCN(C(=O)Nc2ccc(Cl)cc2)CC1 | 28 |
| O=C(/C=C/c1ccc(Cl)c(Cl)c1)NCCCCCCN1CCCN(C(=O)Nc2ccc(Cl)c(Cl)c2)CC1 | 25 |
| CCCC(=O)NC(c1ccc(C)cc1)c1ccc2cccnc2c1O (centres undefined) | 52 |
| CC(C)NCc1cccc(-c2ccc(NS(=O)(=O)c3cccc4cccnc34)cc2)c1.O=C(O)C(F)(F)F | 21 |
| COc1ccc(CCN2CCC(Nc3nc4ccccc4n3CCc3ccc(OC)cc3)CC2)cc1.Cl | 34 |
| CC(C)c1ccc(NS(=O)(=O)c2cccc(C(=O)NC3CCN(CC4CCCCC4)CC3)c2)cc1.O=C(O)C(F)(F)F | 71 |
| Cc1ccc(C2CCN(CCCCNC(=O)c3ccc(-c4ccc(C#N)cc4)cc3)CC2)c(O)c1 | 45 |
| O=C(NCC1CCC(CNCCc2ccccc2)CC1)Nc1ccc(Cl)c(Cl)c1 (centres undefined) | 24 |
| COc1ccc(CNC2CCN(C)CC2)cc1-c1ccc(S(=O)(=O)NCc2cccnc2)s1.O=C(O)C(F)(F)F | 10 |
| O=C(Nc1cccc(CN2CCCN(Cc3ccc(O)cc3)CC2)c1)c1ccc(Cl)c(Cl)c1.O=C(O)C(F)(F)F | 22 |
| CC(C)c1cc2c(cc1O)C(Cc1ccccc1Cl)N(C)CC2.Cl (centres undefined) | 0 |
| CCN(CCCN1CCCCC1)c1cc(C)nc(Nc2cc(Br)ccc2C)n1.O=C(O)C(F)(F)F | 32 |
